In all, about 33,000 sequences were measured (“normalized occupancy”: median about 0.075, highest 2% from about 0.095 on). What follows is part of a selection rich in the highest values, with near analogues and random picks from the rest.

MaxL homodimer, sequence (P61244 whole entry): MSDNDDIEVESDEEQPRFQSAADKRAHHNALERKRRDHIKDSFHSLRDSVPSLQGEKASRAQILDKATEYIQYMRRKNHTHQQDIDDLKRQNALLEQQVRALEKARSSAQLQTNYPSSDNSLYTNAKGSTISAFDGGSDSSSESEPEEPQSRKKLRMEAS

This test has as its target MaxL homodimer (Homo sapiens, UniProt P61244 1-160). Kind of test: universal protein-binding microarray (PBM); PBS-based mixture, 10 nM His-tagged protein dimer, 2% milk, 200 ng/uL BSA, 50 ng/uL salmon testes DNA, 0.02% TX-100; detection with Alexa 488 anti-His antibody;; high values mean tight binding. To be noted: protein: recombinant; tags: C-terminal His-tag (pET21a); chain copies: 2; dsDNA, one strand shown. In short, it runs like this: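 Each 8-mer received a fluorescence intensity from GenePix 4400A scans of Agilent 4 x 44 K 'all 10-mer' universal arrays. Those arrays had been incubated with His-tagged protein dimer at 10 nM, and the bound protein was marked with a fluorophore-conjugated anti-His antibody at 10 ng/μL. Binding occupancy is the intensity scaled to that of the highest-ranked sequence word.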
For the sequence CCATGTGA, the binding signal is 0.154 normalized occupancy.

On to GCACCTTA, for which the binding signal was 0.0768 normalized occupancy. As for AAGCGTGT, the binding signal came out at 0.0967 normalized occupancy. On to CTACTTGA, for which the binding signal worked out at 0.0752 normalized occupancy. For ATAGCTTC the value was 0.074 normalized occupancy.

Take CAGGCATA: the binding signal is 0.0804 normalized occupancy. For ACACGCAC the value was 0.0931 normalized occupancy; for TCATGCCA, 0.0861 normalized occupancy. In the case of CTCCTTCC, the binding signal was 0.081 normalized occupancy. Turning to CATGCGCG, the binding signal was determined as 0.11 normalized occupancy. The result for ACCACAAA reads 0.0758 normalized occupancy. For GACGCCTC the value was 0.0726 normalized occupancy; for AAAAGCTA, 0.0755 normalized occupancy. With CGCACGAA, the binding signal was determined as 0.0816 normalized occupancy. Turning to TCACGTAA, the binding signal was 0.086 normalized occupancy. For CGGCATCA the value was 0.0791 normalized occupancy; for CACGGGGA, 0.0894 normalized occupancy. As for CATATGTA, the binding signal is 0.0972 normalized occupancy. The result for GTGTGTTA reads 0.0835 normalized occupancy; that for CGAATAGA, 0.0736 normalized occupancy; that for CAGGTGGC, 0.0954 normalized occupancy. With CCTTTATA, the binding signal was 0.0822 normalized occupancy.

As to ATATGGCA, the binding signal came out at 0.098 normalized occupancy. For the sequence TACGAACA, the binding signal was found to be 0.0754 normalized occupancy.

For the sequence CACCGTGC, the binding signal stood at 0.0868 normalized occupancy. Turning to GATGCACC, the binding signal was 0.0775 normalized occupancy. On to AAACCCAA, for which the binding signal is 0.0746 normalized occupancy. The result for CCACATGC reads 0.163 normalized occupancy. Regarding AATCACCT, the binding signal was 0.0853 normalized occupancy.

In the case of CATAATTA, the binding signal is 0.0816 normalized occupancy.

Turning to GGCATGAA, the binding signal worked out at 0.081 normalized occupancy. For the sequence CGGCACAA, the binding signal turned out to be 0.0773 normalized occupancy. For CATGGTCG the value was 0.0925 normalized occupancy. In the case of AAGGTGCG, the binding signal turned out to be 0.077 normalized occupancy.

With AACATGCA, the binding signal was 0.0927 normalized occupancy. The result for CATGCTTC reads 0.106 normalized occupancy; that for ATAACGTG, 0.113 normalized occupancy. In the case of GGCCCACA, the binding signal came to 0.0789 normalized occupancy. On to GATGCTTA, for which the binding signal came to 0.0759 normalized occupancy. The result for CCGCGTAC reads 0.0726 normalized occupancy. As for ATGCTTTC, the binding signal stood at 0.0842 normalized occupancy. Take TACTTATA: the binding signal amounted to 0.0836 normalized occupancy. With CATTTGTA, the binding signal is 0.0834 normalized occupancy. For AAATGTGG the value was 0.088 normalized occupancy; for CCAGTTGC, 0.0718 normalized occupancy. As to GTCAGCAC, the binding signal was 0.0806 normalized occupancy. The result for CCACGTGC reads 0.814 normalized occupancy; that for ACATGCCT, 0.0828 normalized occupancy. ACATTGAA: the binding signal was 0.0824 normalized occupancy. On to CATGACGG, for which the binding signal came out at 0.0797 normalized occupancy. Turning to GACCATGA, the binding signal is 0.0823 normalized occupancy. For GGTTGACA, the binding signal was found to be 0.0758 normalized occupancy. On to GACATGCC, for which the binding signal worked out at 0.0968 normalized occupancy.

Consider AAATGTGC, for which the binding signal was 0.0962 normalized occupancy. The result for TATAAGAA reads 0.0821 normalized occupancy; that for GAAGTTAC, 0.0721 normalized occupancy. In the case of CATGCAGG, the binding signal was 0.097 normalized occupancy. AAACGTGC: the binding signal worked out at 0.101 normalized occupancy. Consider GATCATCC, for which the binding signal came to 0.0784 normalized occupancy. For AATGTGAA the value was 0.0782 normalized occupancy; for CATGGTAG, 0.0879 normalized occupancy; for AAGCGTGA, 0.0961 normalized occupancy. As to AGGCGTTA, the binding signal is 0.0751 normalized occupancy.

On to AATCATGG, for which the binding signal came out at 0.0832 normalized occupancy.

Take CGCATGAC: the binding signal came to 0.105 normalized occupancy. The result for ATCACATG reads 0.158 normalized occupancy; that for CCCTCCTC, 0.0734 normalized occupancy. For AACTCGCG the value was 0.0749 normalized occupancy.

On to CGCGTAAC, for which the binding signal came out at 0.0752 normalized occupancy. With TCACGTCA, the binding signal was 0.0819 normalized occupancy. For the sequence ACTGGCCT, the binding signal was 0.073 normalized occupancy. CACGCGAA: the binding signal amounted to 0.105 normalized occupancy. The result for CACGTTGA reads 0.115 normalized occupancy; that for ACGTGACG, 0.0972 normalized occupancy; that for CGAATGCA, 0.0799 normalized occupancy. The result for GGAATAAA reads 0.0741 normalized occupancy. For the sequence ATAGAATC, the binding signal is 0.0826 normalized occupancy. For CTATAGGA the value was 0.0753 normalized occupancy. Consider AATATGCG, for which the binding signal came to 0.0761 normalized occupancy. As for AATGCGGG, the binding signal amounted to 0.0799 normalized occupancy. In the case of CGTGGGAC, the binding signal came out at 0.096 normalized occupancy. For ACGACGTA the value was 0.0786 normalized occupancy; for ACGTGCCG, 0.0929 normalized occupancy. In the case of GAACACGC, the binding signal worked out at 0.108 normalized occupancy.

ATGACATA: the binding signal came out at 0.0825 normalized occupancy. For the sequence CACATTTA, the binding signal amounted to 0.0961 normalized occupancy. On to ATTTTCTA, for which the binding signal worked out at 0.0856 normalized occupancy. Regarding CACATTGG, the binding signal worked out at 0.0977 normalized occupancy.

Source of the values: article PMC4242493, “Sequence specificity incompletely defines the genome-wide occupancy of Myc”.
